Measured values from PubChem BioAssay (EPA / NIEHS).
Results filed as inconclusive are left out. The source made the active and inactive calls. Rule for the calls, unless noted: active = hit-call score of the fitted dose curve at least 0.9, where 1 is the maximum; inactive = score below 0.9.

Columns and labels:
[1] = ATG_TCF_b_cat_CIS: Attagene CIS-FACTORIAL HepG2 Assay for human T-Cell-Factor with beta-catenin (TCF/b-cat) (AID 2282965); conditions: HepG2 TCF/beta-catenin cis-reporter transcription, actives raise or lower the signal
Summary of the method: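 Endogenous transcription factor activity is captured through cis-promoter reporter constructs transiently introduced into human HepG2 liver cells. Induced reporter mRNA is measured after 24 h and fitted bidirectionally relative to DMSO.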

[2] = ATG_TAL_CIS: Attagene CIS-FACTORIAL HepG2 Assay for human TAL Basal Promoter (AID 2282966); conditions: HepG2 Attagene cis-factorial TAL promoter reporter; actives raise or lower the signal;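 note: background control endpoint measuring basal TAL promoter reporter mRNA not a specific factor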
Summary of the method: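 Human hepatoma HepG2 cells, transfected with promoter-regulated reporter units, were treated 24 h. Reporter transcript levels, measured through RT-PCR and capillary electrophoresis, were fitted for gain or loss relative to DMSO.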

[3] = ATG_TGFb_CIS: Attagene CIS-FACTORIAL HepG2 Assay for human Transforming Growth Factor (TGF) (AID 2282967); conditions: HepG2 Attagene CIS TGFb reporter, mRNA transcription; actives raise or lower the signal
Summary of the method: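 Readout: fluorescently labeled reporter cDNA fragments resolved by capillary electrophoresis after RT-PCR. Transfected HepG2 cells dosed for 24 h; endogenous TF activity at TGFB1-linked cis element; gain or loss fitted relative to DMSO.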

[4] = ATG_VDRE_CIS: Attagene CIS-FACTORIAL HepG2 Assay for human Vitamin D Receptor Element (VDRE) (AID 2282968); conditions: HepG2 VDRE cis-reporter transcription, actives raise or lower the signal
Summary of the method: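 Readout is VDRE-driven reporter mRNA reflecting endogenous factor activity in human HepG2 cells, sampled 24 h post-dose. Quantification used labelled RT-PCR products separated by capillary electrophoresis; bidirectional analysis relative to DMSO.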

[5] = target: Estrogen receptor (Homo sapiens) (UniProt P03372); experiment: ATG_ERa_TRANS: Attagene TRANS-FACTORIAL HepG2 Assay for human Estrogen Receptor alpha (ERa) (AID 2282970; active = hit-call score of the fitted dose curve at least 0.9, where 1 is the maximum); conditions: HepG2 Attagene TRANS ERa GAL4 reporter, mRNA
Summary of the method: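 Signal derives from fluorescence of labelled reporter PCR fragments separated by capillary electrophoresis. HepG2 cells transiently carrying multiple GAL4-UAS reporter units were treated 24 hours, and induction above DMSO baseline was fitted as activity.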

[6] = target: X-box-binding protein 1 (Homo sapiens) (UniProt P17861); experiment: ATG_Xbp1_CIS: Attagene CIS-FACTORIAL HepG2 Assay for human X-box Binding Protein 1 (XBP1) (AID 2282972); conditions: HepG2 XBP1 cis-element reporter, Attagene multiplex; actives raise or lower the signal
Summary of the method: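 Changes in reporter transcript abundance, read by RT-PCR and capillary electrophoresis, reflect endogenous transcription factor activity. Transfected HepG2 cells received compound for 24 hours; DMSO defined baseline for bidirectional analysis.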

[7] = ATG_M_19_TRANS: Attagene TRANS-FACTORIAL HepG2 Assay for M19 Transcription Factor (Internal Marker) (AID 2282974; active = hit-call score of the fitted dose curve at least 0.9, where 1 is the maximum); conditions: HepG2 Attagene TRANS-FACTORIAL M19 internal marker reporter
Summary of the method: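 Background-control readout: after 24 h chemical exposure of transfected HepG2 carrying GAL4-driven reporter units, RNA was reverse-transcribed, amplified, fluorescently labeled and sized by capillary electrophoresis; gain-of-signal fit against DMSO.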

[8] = ATG_GAL4_TRANS: Attagene TRANS-FACTORIAL HepG2 Assay for GAL4 (Internal Marker) (AID 2282976; active = hit-call score of the fitted dose curve at least 0.9, where 1 is the maximum); conditions: HepG2 Attagene TRANS GAL4 internal marker reporter
Summary of the method: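 Liver HepG2 line bearing multiplexed GAL4-UAS reporter constructs; 24 h chemical treatment. Transcripts were quantified as fluorescent fragments on capillary electrophoresis after RT-PCR and HpaI cut, with activity fitted upward from DMSO.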

[9] = target: Glucocorticoid receptor (Homo sapiens) (UniProt P04150); experiment: ATG_GR_TRANS: Attagene TRANS-FACTORIAL HepG2 Assay for human Glucocorticoid Receptor (GR) (AID 2282978; active = hit-call score of the fitted dose curve at least 0.9, where 1 is the maximum;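 note: activators score as hits since higher reporter transcript over DMSO is fitted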); conditions: HepG2 Attagene TRANS GR reporter, mRNA transcription
Summary of the method: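 Readout is reporter transcript from a chimeric GR-Gal4 acting on GAL4-UAS in transfected human HepG2 liver cells after 24 h exposure, quantified by RT-PCR and capillary electrophoresis. Activation fitted upward against DMSO.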

[10] = target: Bile acid receptor (Homo sapiens) (UniProt Q96RI1); experiment: ATG_FXR_TRANS: Attagene TRANS-FACTORIAL HepG2 Assay for Farnesoid X Receptor (FXR) (AID 2282979; active = hit-call score of the fitted dose curve at least 0.9, where 1 is the maximum;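 note: hits raise reporter mRNA above DMSO so AC50 marks FXR activation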); conditions: HepG2 Attagene TRANS FXR-GAL4 reporter transcription
Summary of the method: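 After 24 h chemical treatment of transfected HepG2 cells, GAL4-UAS reporter transcripts driven by an exogenous FXR-GAL4 fusion were measured by RT-PCR and capillary electrophoresis. Increases over DMSO were fitted.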

[11] = target: Hepatocyte nuclear factor 4-alpha (Homo sapiens) (UniProt P41235); experiment: ATG_HNF4a_TRANS: Attagene TRANS-FACTORIAL HepG2 Assay for human Hepatocyte Nuclear Factor 4 alpha (HNF4a) (AID 2282982; active = hit-call score of the fitted dose curve at least 0.9, where 1 is the maximum); conditions: HepG2 HNF4a transactivation reporter, mRNA readout
Summary of the method: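 Activity of an exogenous HNF4a–Gal4 fusion scored as induced GAL4-UAS reporter transcripts after 24 h chemical exposure of transfected human HepG2 cells. Read-out via RT-PCR with 6-FAM labelling and capillary electrophoresis; rise over DMSO baseline.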

[12] = ATG_M_32_TRANS: Attagene TRANS-FACTORIAL HepG2 Assay for M32 Transcription Factor (Internal Marker) (AID 2282984; active = hit-call score of the fitted dose curve at least 0.9, where 1 is the maximum); conditions: HepG2 Attagene TRANS M32 internal marker reporter
Summary of the method: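 Internal background reporter in transfected HepG2: after 24 h chemical exposure, RNA reverse-transcribed, reporter cDNA amplified, fluorescently labelled and HpaI-cut, then sized by capillary electrophoresis. Gain of signal fitted against DMSO control.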

[13] = target: Nuclear receptor subfamily 4 group A member 2 (Homo sapiens) (UniProt P43354); experiment: ATG_NURR1_TRANS: Attagene TRANS-FACTORIAL HepG2 Assay for human Nuclear Receptor Related Protein 1 (NURR1) (AID 2282985; active = hit-call score of the fitted dose curve at least 0.9, where 1 is the maximum); conditions: HepG2 Attagene TRANS reporter, mRNA readout
Summary of the method: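 Reporter transcript induction, measured by RT-PCR with fluorescent labelling, HpaI digestion and capillary electrophoresis, after 24 hr dosing of human HepG2 cells transiently expressing an exogenous NR-Gal4 fusion with GAL4-UAS-driven reporters; DMSO as baseline.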

[14] = target: Transcriptional activator Myb (Homo sapiens) (UniProt P10242); experiment: ATG_Myb_CIS: Attagene CIS-FACTORIAL HepG2 Assay for human Myeloblastosis (Myb) Proto-Oncogene Transcription Factor (AID 2282986); conditions: HepG2 Attagene CIS-FACTORIAL Myb reporter transcription; actives raise or lower the signal
Summary of the method: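 Reporter mRNA is quantified by RT-PCR and capillary electrophoresis 24 h after dosing HepG2 cells transfected with cis-regulated reporter units, which track endogenous transcription factor activity. Gain and loss of signal are fitted versus DMSO baseline.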

[15] = target: Oxysterols receptor LXR-alpha (Homo sapiens) (UniProt Q13133); experiment: ATG_LXRa_TRANS: Attagene TRANS-FACTORIAL HepG2 Assay for human Liver X Receptor alpha (LXRa) (AID 2282980; active = hit-call score of the fitted dose curve at least 0.9, where 1 is the maximum); conditions: HepG2 Attagene TRANS reporter, LXRa transactivation
Summary of the method: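 In this multiplexed TRANS system, compounds act on HepG2 cells carrying GAL4-UAS reporter units and a receptor-GAL4 fusion for 24 h. Induced reporter RNA is amplified, fluorescently labelled and sized by capillary electrophoresis, with DMSO as baseline.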

[16] = target: Oxysterols receptor LXR-beta (Homo sapiens) (UniProt P55055); experiment: ATG_LXRb_TRANS: Attagene TRANS-FACTORIAL HepG2 Assay for human Liver X Receptor beta (LXRb) (AID 2282981; active = hit-call score of the fitted dose curve at least 0.9, where 1 is the maximum); conditions: HepG2 Attagene TRANS GAL4-LXRb reporter, mRNA
Summary of the method: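 After 24 h chemical treatment of transfected HepG2 cells carrying exogenous NR-Gal4 chimeras, reporter mRNA was quantified by fluorescent RT-PCR and capillary electrophoresis; activity taken as increase over DMSO controls.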

[17] = ATG_M_06_TRANS: Attagene TRANS-FACTORIAL HepG2 Assay for M06 Transcription Factor (Internal Marker) (AID 2282983; active = hit-call score of the fitted dose curve at least 0.9, where 1 is the maximum); conditions: HepG2 Attagene TRANS M06 internal marker reporter
Summary of the method: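 Multi-reporter-transfected HepG2, 24 h treatment; reporter transcripts quantified via RT-PCR, primer-extension labelling and CE. DMSO-normalized gain-of-signal fit.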

[18] = target: Estrogen-related receptor gamma (Homo sapiens) (UniProt P62508); experiment: ATG_ERRg_TRANS: Attagene TRANS-FACTORIAL HepG2 Assay for human Estrogen-Related Receptor gamma (ERRg) (AID 2282977; active = hit-call score of the fitted dose curve at least 0.9, where 1 is the maximum;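 note: hits increase reporter signal over DMSO so potencies reflect activators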); conditions: HepG2 Attagene TRANS reporter, ERRg transactivation
Summary of the method: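 Exogenous NR-Gal4 chimera activity measured as reporter transcript induction after 24 h in transiently transfected HepG2 cells. RNA reverse-transcribed, PCR-amplified, 6-FAM-labelled and resolved by capillary electrophoresis; increase over DMSO baseline.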

Measured: AC50

Transcriptional activator Myb (Homo sapiens), sequence (P10242 whole entry, looked up): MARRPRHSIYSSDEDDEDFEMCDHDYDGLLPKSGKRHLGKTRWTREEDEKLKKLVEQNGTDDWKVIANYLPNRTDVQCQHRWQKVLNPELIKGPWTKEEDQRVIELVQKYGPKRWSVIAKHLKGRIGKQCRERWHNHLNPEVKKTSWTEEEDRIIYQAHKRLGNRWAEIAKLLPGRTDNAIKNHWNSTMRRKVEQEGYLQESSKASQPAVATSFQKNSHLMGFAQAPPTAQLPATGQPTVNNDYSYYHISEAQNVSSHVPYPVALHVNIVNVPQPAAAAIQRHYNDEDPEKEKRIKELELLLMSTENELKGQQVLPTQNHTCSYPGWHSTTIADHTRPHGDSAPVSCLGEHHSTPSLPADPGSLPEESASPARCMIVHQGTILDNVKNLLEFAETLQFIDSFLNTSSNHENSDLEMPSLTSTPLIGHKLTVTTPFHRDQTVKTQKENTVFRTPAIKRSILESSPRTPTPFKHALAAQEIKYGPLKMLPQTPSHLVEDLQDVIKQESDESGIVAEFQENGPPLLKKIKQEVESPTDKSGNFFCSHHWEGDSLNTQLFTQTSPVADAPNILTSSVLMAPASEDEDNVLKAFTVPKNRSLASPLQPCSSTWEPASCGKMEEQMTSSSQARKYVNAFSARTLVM
Nuclear receptor subfamily 4 group A member 2 (Homo sapiens), sequence (P43354 whole entry, looked up, the tested form may be a part): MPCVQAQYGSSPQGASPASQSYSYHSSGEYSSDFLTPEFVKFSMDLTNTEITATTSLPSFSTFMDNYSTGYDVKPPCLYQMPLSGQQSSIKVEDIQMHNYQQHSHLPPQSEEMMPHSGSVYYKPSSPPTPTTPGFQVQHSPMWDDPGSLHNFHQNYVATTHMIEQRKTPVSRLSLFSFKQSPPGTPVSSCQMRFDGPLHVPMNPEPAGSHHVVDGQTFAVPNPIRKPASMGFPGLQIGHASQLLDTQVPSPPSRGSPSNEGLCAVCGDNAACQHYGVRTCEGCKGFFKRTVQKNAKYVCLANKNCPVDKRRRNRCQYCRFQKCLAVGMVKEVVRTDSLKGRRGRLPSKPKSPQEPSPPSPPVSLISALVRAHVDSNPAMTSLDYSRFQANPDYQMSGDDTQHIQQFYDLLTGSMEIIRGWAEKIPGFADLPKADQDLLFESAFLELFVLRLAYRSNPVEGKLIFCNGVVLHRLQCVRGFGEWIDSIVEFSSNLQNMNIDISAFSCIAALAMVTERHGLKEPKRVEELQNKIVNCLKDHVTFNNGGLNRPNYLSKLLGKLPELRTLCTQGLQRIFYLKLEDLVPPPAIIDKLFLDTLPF
Hepatocyte nuclear factor 4-alpha (Homo sapiens), sequence (P41235 whole entry, looked up, the tested form may be a part): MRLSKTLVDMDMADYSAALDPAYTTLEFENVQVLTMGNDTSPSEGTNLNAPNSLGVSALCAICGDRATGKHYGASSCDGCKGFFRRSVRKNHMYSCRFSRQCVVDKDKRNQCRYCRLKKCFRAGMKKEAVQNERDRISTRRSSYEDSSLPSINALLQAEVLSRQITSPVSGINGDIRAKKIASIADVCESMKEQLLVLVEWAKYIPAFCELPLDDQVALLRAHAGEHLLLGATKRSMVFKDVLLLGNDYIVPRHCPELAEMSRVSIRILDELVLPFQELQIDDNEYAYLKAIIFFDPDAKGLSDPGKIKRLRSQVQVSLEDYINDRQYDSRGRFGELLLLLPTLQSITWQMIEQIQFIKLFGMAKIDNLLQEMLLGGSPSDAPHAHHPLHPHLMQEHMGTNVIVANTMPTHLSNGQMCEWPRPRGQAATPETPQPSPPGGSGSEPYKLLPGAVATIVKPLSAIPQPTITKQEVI
Oxysterols receptor LXR-alpha (Homo sapiens), sequence (Q13133 whole entry, looked up, the tested form may be a part): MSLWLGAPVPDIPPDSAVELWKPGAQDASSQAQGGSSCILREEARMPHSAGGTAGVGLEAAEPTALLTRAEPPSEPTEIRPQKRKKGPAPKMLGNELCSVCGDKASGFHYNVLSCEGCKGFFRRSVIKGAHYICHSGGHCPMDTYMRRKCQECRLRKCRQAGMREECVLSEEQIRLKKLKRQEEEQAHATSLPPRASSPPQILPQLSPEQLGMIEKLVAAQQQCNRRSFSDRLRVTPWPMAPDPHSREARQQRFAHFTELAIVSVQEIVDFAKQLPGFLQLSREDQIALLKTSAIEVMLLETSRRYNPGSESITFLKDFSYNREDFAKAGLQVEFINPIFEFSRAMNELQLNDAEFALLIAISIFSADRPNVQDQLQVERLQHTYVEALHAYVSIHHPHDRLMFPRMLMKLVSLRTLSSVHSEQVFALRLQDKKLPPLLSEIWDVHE
Bile acid receptor (Homo sapiens), sequence (Q96RI1 whole entry, looked up, the tested form may be a part): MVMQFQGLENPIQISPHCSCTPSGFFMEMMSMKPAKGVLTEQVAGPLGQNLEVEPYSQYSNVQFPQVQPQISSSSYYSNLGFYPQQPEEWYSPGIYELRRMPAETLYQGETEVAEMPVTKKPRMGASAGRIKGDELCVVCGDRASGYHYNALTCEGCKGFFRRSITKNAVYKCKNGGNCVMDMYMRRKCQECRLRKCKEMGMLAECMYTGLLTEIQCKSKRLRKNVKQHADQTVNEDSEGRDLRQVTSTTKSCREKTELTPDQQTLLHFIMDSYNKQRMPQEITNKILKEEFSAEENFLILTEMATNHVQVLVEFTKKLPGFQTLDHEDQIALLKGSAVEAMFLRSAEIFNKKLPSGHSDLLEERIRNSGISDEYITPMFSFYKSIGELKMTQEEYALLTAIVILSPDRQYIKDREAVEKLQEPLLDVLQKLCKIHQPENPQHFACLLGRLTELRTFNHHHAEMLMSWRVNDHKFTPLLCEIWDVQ
Estrogen receptor (Homo sapiens), sequence (P03372 whole entry, looked up, the tested form may be a part): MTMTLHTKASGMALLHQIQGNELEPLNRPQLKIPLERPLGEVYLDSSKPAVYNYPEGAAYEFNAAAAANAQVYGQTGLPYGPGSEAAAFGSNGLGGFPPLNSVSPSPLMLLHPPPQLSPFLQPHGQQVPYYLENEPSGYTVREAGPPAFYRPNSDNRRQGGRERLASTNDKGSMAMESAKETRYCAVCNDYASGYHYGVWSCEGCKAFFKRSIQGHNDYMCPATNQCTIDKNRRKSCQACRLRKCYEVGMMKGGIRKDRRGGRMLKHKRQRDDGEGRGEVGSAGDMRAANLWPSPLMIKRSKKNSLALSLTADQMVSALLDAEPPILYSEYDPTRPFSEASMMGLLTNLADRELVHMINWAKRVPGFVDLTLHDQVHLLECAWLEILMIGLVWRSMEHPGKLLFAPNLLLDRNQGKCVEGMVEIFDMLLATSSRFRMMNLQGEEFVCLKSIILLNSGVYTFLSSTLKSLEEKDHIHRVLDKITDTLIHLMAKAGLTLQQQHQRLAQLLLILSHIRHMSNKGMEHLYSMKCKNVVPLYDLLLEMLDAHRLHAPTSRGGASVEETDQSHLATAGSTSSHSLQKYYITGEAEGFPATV
X-box-binding protein 1 (Homo sapiens), sequence (P17861 whole entry, looked up): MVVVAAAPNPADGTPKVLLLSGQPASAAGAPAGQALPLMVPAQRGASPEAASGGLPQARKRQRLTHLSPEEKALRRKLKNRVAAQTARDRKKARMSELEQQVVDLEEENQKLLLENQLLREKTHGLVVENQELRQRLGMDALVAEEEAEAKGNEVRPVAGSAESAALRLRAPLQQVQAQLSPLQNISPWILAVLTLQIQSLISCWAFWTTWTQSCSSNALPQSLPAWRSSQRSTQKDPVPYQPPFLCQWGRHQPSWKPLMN
Oxysterols receptor LXR-beta (Homo sapiens), sequence (P55055 whole entry, looked up, the tested form may be a part): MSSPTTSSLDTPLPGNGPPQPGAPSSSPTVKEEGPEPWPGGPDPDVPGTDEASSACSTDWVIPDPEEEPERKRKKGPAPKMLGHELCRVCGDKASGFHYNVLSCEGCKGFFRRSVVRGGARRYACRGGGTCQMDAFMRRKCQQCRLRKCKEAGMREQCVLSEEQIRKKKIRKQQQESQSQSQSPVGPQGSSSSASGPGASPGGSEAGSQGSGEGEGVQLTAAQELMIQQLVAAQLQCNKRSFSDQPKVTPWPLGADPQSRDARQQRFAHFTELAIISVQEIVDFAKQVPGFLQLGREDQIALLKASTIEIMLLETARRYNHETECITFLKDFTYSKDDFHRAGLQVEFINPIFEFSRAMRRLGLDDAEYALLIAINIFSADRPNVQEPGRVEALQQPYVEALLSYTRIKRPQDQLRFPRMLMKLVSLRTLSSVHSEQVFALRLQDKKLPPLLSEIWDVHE
Glucocorticoid receptor (Homo sapiens), sequence (P04150 whole entry, looked up, the tested form may be a part): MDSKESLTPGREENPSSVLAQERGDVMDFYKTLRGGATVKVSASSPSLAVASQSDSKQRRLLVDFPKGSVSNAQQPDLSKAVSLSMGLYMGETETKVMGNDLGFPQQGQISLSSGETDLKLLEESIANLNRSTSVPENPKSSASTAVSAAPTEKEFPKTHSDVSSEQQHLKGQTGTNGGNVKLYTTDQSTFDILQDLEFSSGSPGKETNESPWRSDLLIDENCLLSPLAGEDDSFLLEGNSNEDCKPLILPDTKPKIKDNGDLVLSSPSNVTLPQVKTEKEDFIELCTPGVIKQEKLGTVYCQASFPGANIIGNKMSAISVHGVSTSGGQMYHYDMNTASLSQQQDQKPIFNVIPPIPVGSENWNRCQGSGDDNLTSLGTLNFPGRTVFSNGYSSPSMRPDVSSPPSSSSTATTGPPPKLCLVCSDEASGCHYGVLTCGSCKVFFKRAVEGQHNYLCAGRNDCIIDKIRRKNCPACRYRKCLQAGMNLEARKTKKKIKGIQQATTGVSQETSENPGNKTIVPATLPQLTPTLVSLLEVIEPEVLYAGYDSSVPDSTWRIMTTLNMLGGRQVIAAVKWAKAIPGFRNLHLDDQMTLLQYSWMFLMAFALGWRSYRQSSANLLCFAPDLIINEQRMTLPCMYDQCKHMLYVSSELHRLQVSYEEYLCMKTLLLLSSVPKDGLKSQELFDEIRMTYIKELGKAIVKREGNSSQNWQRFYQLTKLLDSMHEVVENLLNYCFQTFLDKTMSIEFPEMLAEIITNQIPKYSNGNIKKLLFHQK

CC/C=C\C/C=C\C/C=C\CCCCCCCC(=O)OC
active: [1] 64.9 µM | [3] 100 µM
not listed: [15] | [16] | [17] | [18]
inactive: all other assays above

CC(C)COC(=O)CC(C(=O)OCC(C)C)S(=O)(=O)O (centres undefined)
inactive: [1] | [2] | [3] | [4] | [6] | [7] | [15] | [16] | [13] | [14]

O=C(Nc1ccccc1)c1cc(Cl)ccc1O
active: [3] 52.5 µM | [4] 6.51 µM | [6] 4.18 µM
not listed: [7] | [8] | [9] | [13] | [17] | [18]
inactive: all other assays above

CC1=CCC2CC1C2(C)C (centres undefined)
not listed: [7] | [9] | [10] | [12] | [15] | [16] | [18]
inactive: all other assays above

C=CC(=O)OCC(C)OCC(C)OCC(C)OC(=O)C=C (centres undefined)
active: [1] 71.5 µM | [3] 143 µM | [4] 6.27 µM | [14] 65.2 µM
inactive: [2] | [6] | [8] | [16] | [11] | [12]

COC(=O)C=Cc1ccccc1
not listed: [7] | [9] | [10] | [11] | [12] | [13] | [18]
inactive: all other assays above

CC(C)=CCl
not listed: [7] | [8] | [9] | [15] | [17] | [18]
inactive: all other assays above

Cc1ccc([N+](=O)[O-])cc1N
not listed: [7] | [9] | [13] | [15] | [18]
inactive: all other assays above

CC(C)OC(=O)c1ccccc1
inactive: [1] | [2] | [3] | [4] | [5] | [6] | [18] | [11] | [17] | [14]

Cc1c[nH]c(=O)[nH]c1=O
inactive: [1] | [2] | [3] | [4] | [6] | [10] | [16] | [11] | [17] | [14]

CCCCCCCO
active: [5] 67.1 µM
not listed: [7] | [8] | [9] | [10] | [11] | [16] | [18]
inactive: all other assays above

CC=C(C)C=CC=C(C)C
inactive: [1] | [2] | [3] | [5] | [6] | [15] | [11] | [17] | [13]
active: [4] 27.7 µM
